# Source: PubChem (Broad Institute)
# Wnt bcat act: Wnt/beta-catenin pathway activation; Wnt/beta-catenin reporter cell assay, activator, plate reader; activation, % at 9.35 µM; 1.2% of 300,000 active; AID 743398; in the data active = activation above about 30%, passing the limit was not always enough; inconclusive = no clear call, values can overlap the other calls;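 also: 0% = neutral control wells and 100% = positive control wells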
# esBAF inh: SWI/SNF esBAF complex inhibition. mouse ES cells, Bmi1-luciferase knock-in reporter, 24 h; 100% = twice the neutral-well signal. reporter increase, % at 12.5 µM. 2% of 350,000 active. AID 602393; in the data active = activation above about 40%; inconclusive = no clear call, values can overlap the other calls;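 also: 0% = median of the plate's neutral control wells and 100% = double that signal; a rise in the Bmi1 reporter signal indicates esBAF inhibition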
# miR122 inh: blocks miR-122 activity in Huh7 sensor cells; Huh7 miR-122 Renilla luciferase sensor, 48 h; neutral wells = 0, positive control = 100; activation (reporter increase), % at 12.5 µM; 0.3% of 340,000 active; AID 602342;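 active = mean replicate activation score at least 90 and every replicate individually at or above 90; inconclusive = only one of the two criteria met; inactive = neither criterion met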;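 also: higher luciferase means less miR-122 activity so hits act as miR-122 inhibitors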
# HIV Env fusion: blocks HIV Env-driven cell-cell fusion; HeLa-JRFL Env/CEM21 cell fusion, luciferase; 1.1% of 360,000 active; inhibition, % at 12.3 µM;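 active = mean replicate inhibition score of at least 50 and every replicate individually at or above 50; inconclusive = only one of the two criteria met; inactive = mean below 50 and not all replicates reaching 50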;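 also: 0% = plate neutral controls and 100% = maraviroc near 300 nM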
# MITF TRPM1 HTS: increases MITF-driven TRPM1 promoter luciferase signal; SK-MEL-5 TRPM1-promoter luciferase, 24 h; % of positive control, neutral wells = 0; activation, % at 12.5 µM; 0.75% of 300,000 active;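 active = mean activation of at least 80% with every replicate also reaching 80%; inconclusive = mean reaches 80% but some replicate falls short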;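 also: 0% = neutral control wells and 100% = parthenolide positive control wells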
# Numbers without * were called inactive; ? = inconclusive; / = no result shown; [ ] = dose if it differs, or a comment. A selection: hits, their analogues and other compounds. The true share with any hit is near 3.4%.
SMILES,Wnt bcat act,esBAF inh,miR122 inh,HIV Env fusion,MITF TRPM1 HTS
C[C@@H]1CCCCO[C@@H](CN(C)C(=O)Nc2ccc(C(F)(F)F)cc2)[C@H](C)CN([C@@H](C)CO)C(=O)c2cc(NS(=O)(=O)c3ccc(F)cc3)ccc2O1,/,-4,-10[16.7 µM],-39[16.7 µM],/
NC(=O)C1CCN(c2nc(-c3cccnc3)cs2)CC1,-4,-13,0,1,-12
CC(C)c1ccc(-c2nn(-c3ccccc3)cc2C2C(C#N)=C(N)OC3=C2C(=O)CC(C)(C)C3)cc1 (centres undefined),6,52*,-2,11,/
CCCCN1CCc2c([nH]c3ccc(C)cc23)C1=O,37*,?,/,-87,67
COc1ccc(NC(=O)Nc2ccc3c(c2)[C@@H]2C[C@@H](CC(=O)NCC(F)(F)F)O[C@@H](CO)[C@@H]2O3)cc1,/,-2,3[16.7 µM],-22[16.7 µM],/
CCNC(=O)COc1ccc(OCc2ccccc2)cc1,15,15,-6,-14,32
COc1cccc(OCc2cc(C(=O)N3CCN(c4ccccc4OC)CC3)no2)c1,37*,77*,-6,-23,83*
COc1ccc(/C=C2\NC(=S)N(CC3CCCO3)C2=O)c(OC)c1C (centres undefined),/,12,-4,/,-13
C[C@@H]1CN([C@H](C)CO)C(=O)c2cc(NC(=O)Nc3ccc4c(c3)OCO4)ccc2O[C@H]1CN(C)S(C)(=O)=O,/,-2,-3[16.7 µM],/,/
O=C(C[C@H]1CC[C@H]2[C@@H](COC[C@H](O)CN2Cc2cccc(C(F)(F)F)c2)O1)NCc1ccc(Cl)cc1,/,-5,2[16.7 µM],-2[16.7 µM],/
CCS(=O)(=O)N1CCCCN2[C@H](CO)[C@H](c3ccc(-c4ccccc4F)cc3)[C@@H]2C1,/,2,1[16.7 µM],/,/
CN(C)/C=N/c1nc(-c2ccc3c(c2)OCO3)cs1,71*,22,4,-38,76
Cc1ccc(C(=O)Nc2ccc3c(c2)OCO3)o1,/,48*,0,/,13
c1ccc(-c2noc(C34CC5CC(CC(C5)C3)C4)n2)nc1,/,53*,-1,/,44
COc1cc(OC)c2c(-c3cccc(-c4ccc(O)cc4)c3)cc(=O)oc2c1,-1,0,99*,-64,-35
CCOC(=O)c1sc(=NC(=O)c2cccc(C)c2)n(C)c1C,14,/,/,-16,49
Nc1c(C(=O)C2CC2)sc2nc3c(cc12)CCC3,8,/,/,-90,117*
COc1cccc2cc(C(=O)NCc3ccccc3Br)c(=O)oc12,9,41*,-8,1,7
CC(=O)N(C)C[C@@H]1Oc2ncc(C3=CCCC3)cc2C(=O)N([C@@H](C)CO)C[C@H]1C,/,-2,5[16.7 µM],2[16.7 µM],/
COc1ccc(NC(=O)n2ncc3c(C)cccc32)cc1OC,3,53*,-6,-64,106*
NC(=O)c1ccc(=O)n(C2OC(CO)C(O)C2O)c1 (centres undefined),-5,1,-4,-130,2
C[C@@H]1CN([C@H](C)CO)C(=O)CCCn2cc(nn2)CO[C@@H]1CN(C)S(=O)(=O)c1ccc(Cl)cc1,/,2,2[16.7 µM],12[16.7 µM],/
O=C(COC(=O)c1cccc(O)c1)c1ccccc1,53*,39,/,-67,79
O=c1nc2c(O)cccn2c2c1c(=O)[nH]c1ccccc12,0,/,11,/,0
CC(=O)c1ccc(OCc2cc(C(=O)N3CCN(c4ccccc4)CC3C)no2)cc1 (centres undefined),28,110*,-3,-97,73
SMILES,Wnt bcat act,esBAF inh,miR122 inh,HIV Env fusion,MITF TRPM1 HTS
CCN(CC)S(=O)(=O)c1cc(C(=O)Nc2ccncc2)ccc1Cl,/,17,3,/,-24
CC(C)NC(=O)N(C)C[C@@H]1Oc2cc(C#CC3CC3)ccc2S(=O)(=O)N([C@@H](C)CO)C[C@H]1C,/,-3,21[16.7 µM],-18[16.7 µM],/
C[C@@H]1CN([C@H](C)CO)C(=O)Cc2cc(NC(=O)Nc3cccc4ccccc34)ccc2O[C@@H]1CN(C)C(=O)NC1CCCCC1,/,2,121*[16.7 µM],11[16.7 µM],/
C[C@@H]1CN([C@@H](C)CO)S(=O)(=O)c2ccc(C3=CCCCC3)cc2O[C@@H]1CN(C)S(=O)(=O)c1cn(C)cn1,/,-2,31[16.7 µM],/,/
CN(C(=O)C1CCC(=O)N(Cc2cccc(F)c2)C1)C1CCCCC1 (centres undefined),44*,97*,-7,-84,98*
O=C(NCC[C@H]1CC[C@H](NC(=O)C2CCOCC2)[C@@H](CO)O1)Nc1ccc(Cl)cc1,/,3,/,-2[16.7 µM],/
C[C@H](CO)N1C[C@H](C)[C@H](CN(C)C(=O)Nc2ccc(C(F)(F)F)cc2)Oc2c(NS(=O)(=O)c3ccc(F)cc3)cccc2C1=O,/,16,37[16.7 µM],57*[16.7 µM],/
C[C@@H]1CN([C@@H](C)CO)C(=O)Cc2cc(NC(=O)Nc3ccc4c(c3)OCO4)ccc2O[C@@H]1CN(C)C(=O)Nc1cccc2ccccc12,/,0,?,17[16.7 µM],/
Cc1ccc(C(=O)c2oc3ccccc3c2N)cc1,/,88*,-1,/,32
O=C(Nc1ccccc1)c1ccc(F)cc1F,10,37,-2,-6,63
O=C(NCC(=O)N1CCCC1)c1ccccc1F,-4,48*,/,-10,38
O=C(N/N=C/c1ccc(Cl)cc1Cl)c1cccc(F)c1,38*,63*,-7,-364,138*
O=C(COC(=O)c1ccc(N2CCCC2=O)cc1)c1ccccc1,16,45*,0,-25,/
O=C(CSc1nc2ccccc2c(=O)n1-c1ccccc1)NCc1ccc2c(c1)OCO2,5,-2,1,80*,-12
COc1ccc(-c2csc(NC(=O)CSCc3c(C)noc3C)n2)cc1OC,0,26,-5,-11,4
O=C(Cc1ccccc1)Nc1ccc(N2CCCCC2)cc1,59*,20,-2,-86,62
O=C(OC1CCc2ccccc2C1=O)c1ccccc1O (centres undefined),3,46*,6,/,/
Cc1noc(C)c1S(=O)(=O)N(C)C[C@@H]1OCCCC[C@@H](C)Oc2ccc(NC(=O)NC3CCCCC3)cc2C(=O)N([C@@H](C)CO)C[C@@H]1C,/,7,-1[16.7 µM],-16[16.7 µM],/
O=C(c1cnn2c(C(F)F)cc(-c3ccccc3)nc12)N1CCN(Cc2ccc3c(c2)OCO3)CC1,1,/,/,58*,21
COc1ccc(-c2cc(=Nc3ccc(C)cc3)c3ccccc3o2)cc1,4,-36,7,-43,12
CCOC(=O)C[N+](C)(C)CCOC1CC2CCC1(C)C2(C)C (centres undefined),-3,/,/,-16,7
C[C@@H]1CCCCO[C@H](CN(C)S(=O)(=O)c2cccs2)[C@@H](C)CN([C@@H](C)CO)C(=O)c2cc(NC(=O)Nc3ccc(F)cc3)ccc2O1,/,-3,20[16.7 µM],7[16.7 µM],/
N#C/C(=N\Nc1ccc(Cl)cc1)C(=O)c1ccccc1,3,-8,12,78*,-8
CN(C)C(=O)c1cccc(-c2ccc3c(c2)[C@@H]2[C@@H](CCN2S(=O)(=O)c2ccccc2)[C@@H](CO)N3)c1,/,2,-4[16.7 µM],/,/
Clc1ccc(OCCn2cnc3ccccc32)cc1,/,14,-1,/,21
CC(C)n1cc(/C=C/c2cc[n+](C)cc2)c2ccccc21,-5,-16,-20,72*,-62
CC#CC(=O)N1CCC(C(=O)Nc2ccc(Oc3ccccc3)nc2)CC1,14,41*,/,-26,27
CN(C)CC(=O)N[C@@H]1CC[C@@H](CCNC(=O)Nc2ccc(C(F)(F)F)cc2)O[C@H]1CO,/,12,/,-2[16.7 µM],/
